Laboratory results from paper PMC7862700, “An all-to-all approach to the identification of sequence-specific readers for epigenetic DNA modifications on cytosine”.

Assays:
Assay in all cases: DAPPL (digital affinity profiling via proximity ligation, sequencing); 10 mM Tris-HCl pH 7.5, 50 mM NaCl, 1 mM DTT, 4% glycerol, room temperature, 30 min; GST-TFs on glutathione beads, 16-mer random dsDNA library, 0.1% formaldehyde crosslink after washing; high values mean tight binding
Conditions in all cases: protein: recombinant; tags: N-terminal GST; dsDNA, one strand shown
FLI1 = target: T1, FLI1 (Homo sapiens, UniProt Q01543 1-452)
T1 sequence: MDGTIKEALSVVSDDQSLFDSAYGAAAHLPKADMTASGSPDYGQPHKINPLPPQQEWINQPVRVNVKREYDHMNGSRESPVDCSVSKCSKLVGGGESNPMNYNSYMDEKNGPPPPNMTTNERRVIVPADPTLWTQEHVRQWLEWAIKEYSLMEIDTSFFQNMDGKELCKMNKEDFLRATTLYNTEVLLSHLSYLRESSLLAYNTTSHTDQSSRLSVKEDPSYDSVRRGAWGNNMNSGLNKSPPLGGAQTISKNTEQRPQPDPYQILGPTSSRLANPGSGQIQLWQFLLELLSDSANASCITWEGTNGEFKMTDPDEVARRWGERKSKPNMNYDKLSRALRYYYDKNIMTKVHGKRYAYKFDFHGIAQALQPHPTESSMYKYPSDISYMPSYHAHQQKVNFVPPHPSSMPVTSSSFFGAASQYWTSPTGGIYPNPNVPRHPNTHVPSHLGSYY
Outline: (§1)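 Each value of binding signal is a hexamer's read frequency for a factor divided by the same hexamer's frequency in the tag-only sample. Barcoded, bead-captured GST fusions of human transcription factors made in yeast were pooled with that sample and incubated with 200 nmole of a random double-stranded 16-mer DNA library in Tris/NaCl/DTT/glycerol buffer at room temperature for 30 min. Washing, 0.1% formaldehyde crosslinking, proximity ligation, PCR and Illumina NextSeq500 sequencing followed.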

ELK1 = target: T2, ELK1 (Homo sapiens, UniProt P19419 1-428)
T2 sequence: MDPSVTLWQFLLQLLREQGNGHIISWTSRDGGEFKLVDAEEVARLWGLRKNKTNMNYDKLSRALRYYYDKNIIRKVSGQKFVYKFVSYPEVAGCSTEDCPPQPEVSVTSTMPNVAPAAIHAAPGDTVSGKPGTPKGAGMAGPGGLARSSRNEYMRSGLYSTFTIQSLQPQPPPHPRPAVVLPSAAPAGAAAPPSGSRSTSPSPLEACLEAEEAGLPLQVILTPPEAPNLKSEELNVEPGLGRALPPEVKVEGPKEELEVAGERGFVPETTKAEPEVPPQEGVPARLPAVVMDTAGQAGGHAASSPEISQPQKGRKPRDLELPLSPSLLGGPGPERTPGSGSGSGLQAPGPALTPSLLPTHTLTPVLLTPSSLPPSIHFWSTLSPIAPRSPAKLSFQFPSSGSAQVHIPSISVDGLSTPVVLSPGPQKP
Outline: as §1

GABPA = target: T3, GABPA (Homo sapiens, UniProt Q06546 1-454)
T3 sequence: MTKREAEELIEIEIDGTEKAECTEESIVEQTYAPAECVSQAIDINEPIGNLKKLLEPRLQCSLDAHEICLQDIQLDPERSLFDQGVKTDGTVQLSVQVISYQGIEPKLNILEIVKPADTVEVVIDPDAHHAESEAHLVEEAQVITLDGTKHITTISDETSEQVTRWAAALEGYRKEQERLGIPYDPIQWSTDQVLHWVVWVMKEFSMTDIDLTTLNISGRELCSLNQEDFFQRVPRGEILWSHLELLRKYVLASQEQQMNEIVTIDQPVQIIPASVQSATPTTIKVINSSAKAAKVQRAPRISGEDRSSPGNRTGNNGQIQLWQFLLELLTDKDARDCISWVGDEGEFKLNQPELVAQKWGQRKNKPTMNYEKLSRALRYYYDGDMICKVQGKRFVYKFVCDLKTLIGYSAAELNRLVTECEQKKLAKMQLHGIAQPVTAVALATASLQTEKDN
Outline: as §1

ERG = target: T4, ERG (Homo sapiens, UniProt P11308 1-479)
T4 sequence: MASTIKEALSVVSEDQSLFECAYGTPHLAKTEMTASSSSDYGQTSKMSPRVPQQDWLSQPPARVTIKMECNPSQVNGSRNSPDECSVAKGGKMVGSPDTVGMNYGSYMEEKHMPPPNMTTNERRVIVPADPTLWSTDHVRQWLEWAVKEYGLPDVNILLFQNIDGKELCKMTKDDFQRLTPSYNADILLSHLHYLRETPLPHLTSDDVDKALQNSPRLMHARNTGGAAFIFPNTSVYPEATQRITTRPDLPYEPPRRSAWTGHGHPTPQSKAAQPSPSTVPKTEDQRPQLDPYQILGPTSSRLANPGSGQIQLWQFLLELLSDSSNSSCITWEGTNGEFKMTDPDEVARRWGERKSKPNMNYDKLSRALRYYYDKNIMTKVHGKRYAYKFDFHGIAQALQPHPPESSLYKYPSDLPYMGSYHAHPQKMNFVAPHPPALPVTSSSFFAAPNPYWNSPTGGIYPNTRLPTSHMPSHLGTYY
Outline: as §1

ELF1 = ELF1 (Homo sapiens, UniProt P32519 1-619)
Outline: as §1

EHF = target: T5, EHF (Homo sapiens, UniProt Q9NZC4 1-300)
T5 sequence: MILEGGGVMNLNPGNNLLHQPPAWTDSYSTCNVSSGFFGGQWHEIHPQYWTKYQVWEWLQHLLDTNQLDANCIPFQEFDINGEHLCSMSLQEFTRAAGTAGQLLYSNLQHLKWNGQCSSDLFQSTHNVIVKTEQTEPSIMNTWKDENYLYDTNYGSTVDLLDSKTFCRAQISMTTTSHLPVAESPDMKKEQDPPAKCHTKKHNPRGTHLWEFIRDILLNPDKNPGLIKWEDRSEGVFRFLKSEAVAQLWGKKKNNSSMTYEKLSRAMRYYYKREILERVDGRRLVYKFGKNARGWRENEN
Outline: as §1

SPI1 = SPI1 (Homo sapiens, UniProt P17947 1-270)
Outline: as §1

SPIB = SPIB (Homo sapiens, UniProt Q01892 1-262)
Outline: as §1

ELK3 = target: T6, ELK3 (Homo sapiens, UniProt P41970 1-407)
T6 sequence: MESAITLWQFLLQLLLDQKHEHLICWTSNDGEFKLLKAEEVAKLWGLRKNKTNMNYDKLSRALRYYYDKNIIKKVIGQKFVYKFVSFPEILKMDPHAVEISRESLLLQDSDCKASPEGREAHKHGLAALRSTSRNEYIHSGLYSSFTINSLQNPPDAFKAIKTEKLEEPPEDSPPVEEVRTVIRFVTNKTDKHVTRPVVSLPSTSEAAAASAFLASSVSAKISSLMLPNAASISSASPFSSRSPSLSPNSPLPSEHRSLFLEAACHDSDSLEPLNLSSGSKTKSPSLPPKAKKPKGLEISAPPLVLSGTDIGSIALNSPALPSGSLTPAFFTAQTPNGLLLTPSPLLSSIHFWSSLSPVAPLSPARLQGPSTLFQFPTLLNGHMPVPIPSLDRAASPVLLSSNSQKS
Outline: as §1

Sequence of SPIB (Q01892 whole entry): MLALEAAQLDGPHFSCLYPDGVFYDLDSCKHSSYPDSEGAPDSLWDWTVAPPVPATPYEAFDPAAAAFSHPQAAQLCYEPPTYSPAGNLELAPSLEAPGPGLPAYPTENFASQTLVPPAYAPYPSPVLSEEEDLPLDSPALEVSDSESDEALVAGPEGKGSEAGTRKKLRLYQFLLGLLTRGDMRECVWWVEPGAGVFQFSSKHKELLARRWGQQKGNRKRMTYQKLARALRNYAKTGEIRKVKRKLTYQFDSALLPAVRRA
Sequence of ELF1 (P32519 whole entry): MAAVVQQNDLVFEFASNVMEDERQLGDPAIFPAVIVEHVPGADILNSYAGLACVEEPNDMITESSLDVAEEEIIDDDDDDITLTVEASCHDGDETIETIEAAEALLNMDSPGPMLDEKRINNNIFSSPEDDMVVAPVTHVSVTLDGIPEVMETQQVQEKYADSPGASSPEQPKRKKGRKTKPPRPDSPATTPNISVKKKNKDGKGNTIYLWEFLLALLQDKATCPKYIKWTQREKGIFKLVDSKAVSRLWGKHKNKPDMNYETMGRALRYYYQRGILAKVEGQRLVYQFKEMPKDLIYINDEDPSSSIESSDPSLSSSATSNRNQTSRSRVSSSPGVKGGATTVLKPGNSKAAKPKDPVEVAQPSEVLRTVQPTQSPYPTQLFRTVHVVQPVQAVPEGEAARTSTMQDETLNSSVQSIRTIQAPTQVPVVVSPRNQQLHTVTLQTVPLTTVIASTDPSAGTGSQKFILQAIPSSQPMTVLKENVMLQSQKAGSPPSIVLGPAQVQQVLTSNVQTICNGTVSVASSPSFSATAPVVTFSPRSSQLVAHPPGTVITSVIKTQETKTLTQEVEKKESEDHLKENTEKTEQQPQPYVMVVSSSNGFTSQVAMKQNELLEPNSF

Sequence | binding signal (FLI1) | binding signal (ELK1) | binding signal (GABPA) | binding signal (ERG) | binding signal (ELF1) | binding signal (EHF) | binding signal (SPI1) | binding signal (SPIB) | binding signal (ELK3)
ACCTTC | 1.8 fold enrichment (6-mer frequency, TF over GST control) | 1.94 fold enrichment (6-mer frequency, TF over GST control) | 1.79 fold enrichment (6-mer frequency, TF over GST control) | 2.03 fold enrichment (6-mer frequency, TF over GST control) | 1.92 fold enrichment (6-mer frequency, TF over GST control) | 2.02 fold enrichment (6-mer frequency, TF over GST control) | 1.75 fold enrichment (6-mer frequency, TF over GST control) | 1.95 fold enrichment (6-mer frequency, TF over GST control) | 1.8 fold enrichment (6-mer frequency, TF over GST control)
GCACTG | 1.18 fold enrichment (6-mer frequency, TF over GST control) | 1.12 fold enrichment (6-mer frequency, TF over GST control) | 1.14 fold enrichment (6-mer frequency, TF over GST control) | 1.07 fold enrichment (6-mer frequency, TF over GST control) | 1.1 fold enrichment (6-mer frequency, TF over GST control) | 1.12 fold enrichment (6-mer frequency, TF over GST control) | 1.14 fold enrichment (6-mer frequency, TF over GST control) | 1.05 fold enrichment (6-mer frequency, TF over GST control) | 1.06 fold enrichment (6-mer frequency, TF over GST control)
ATCTAC | 1.2 fold enrichment (6-mer frequency, TF over GST control) | 1.38 fold enrichment (6-mer frequency, TF over GST control) | 1.22 fold enrichment (6-mer frequency, TF over GST control) | 1.2 fold enrichment (6-mer frequency, TF over GST control) | 1.34 fold enrichment (6-mer frequency, TF over GST control) | 1.25 fold enrichment (6-mer frequency, TF over GST control) | 1.34 fold enrichment (6-mer frequency, TF over GST control) | 1.35 fold enrichment (6-mer frequency, TF over GST control) | 1.27 fold enrichment (6-mer frequency, TF over GST control)
CTGTCC | 1.34 fold enrichment (6-mer frequency, TF over GST control) | 1.22 fold enrichment (6-mer frequency, TF over GST control) | 1.29 fold enrichment (6-mer frequency, TF over GST control) | 1.28 fold enrichment (6-mer frequency, TF over GST control) | 1.28 fold enrichment (6-mer frequency, TF over GST control) | 1.36 fold enrichment (6-mer frequency, TF over GST control) | 1.25 fold enrichment (6-mer frequency, TF over GST control) | 1.27 fold enrichment (6-mer frequency, TF over GST control) | 1.1 fold enrichment (6-mer frequency, TF over GST control)
GGAAAA | 1.16 fold enrichment (6-mer frequency, TF over GST control) | 1.17 fold enrichment (6-mer frequency, TF over GST control) | 1.2 fold enrichment (6-mer frequency, TF over GST control) | 1.3 fold enrichment (6-mer frequency, TF over GST control) | 1.14 fold enrichment (6-mer frequency, TF over GST control) | 1.38 fold enrichment (6-mer frequency, TF over GST control) | 1.2 fold enrichment (6-mer frequency, TF over GST control) | 1.35 fold enrichment (6-mer frequency, TF over GST control) | 1.22 fold enrichment (6-mer frequency, TF over GST control)
CCTGCG | 1.27 fold enrichment (6-mer frequency, TF over GST control) | 1.34 fold enrichment (6-mer frequency, TF over GST control) | 1.39 fold enrichment (6-mer frequency, TF over GST control) | 1.27 fold enrichment (6-mer frequency, TF over GST control) | 1.38 fold enrichment (6-mer frequency, TF over GST control) | 1.31 fold enrichment (6-mer frequency, TF over GST control) | 1.23 fold enrichment (6-mer frequency, TF over GST control) | 1.35 fold enrichment (6-mer frequency, TF over GST control) | 1.22 fold enrichment (6-mer frequency, TF over GST control)
TGTTAC | 1.49 fold enrichment (6-mer frequency, TF over GST control) | 1.55 fold enrichment (6-mer frequency, TF over GST control) | 1.39 fold enrichment (6-mer frequency, TF over GST control) | 1.49 fold enrichment (6-mer frequency, TF over GST control) | 1.43 fold enrichment (6-mer frequency, TF over GST control) | 1.53 fold enrichment (6-mer frequency, TF over GST control) | 1.36 fold enrichment (6-mer frequency, TF over GST control) | 1.43 fold enrichment (6-mer frequency, TF over GST control) | 1.53 fold enrichment (6-mer frequency, TF over GST control)
CATGGT | 1.25 fold enrichment (6-mer frequency, TF over GST control) | 1.29 fold enrichment (6-mer frequency, TF over GST control) | 1.29 fold enrichment (6-mer frequency, TF over GST control) | 1.38 fold enrichment (6-mer frequency, TF over GST control) | 1.21 fold enrichment (6-mer frequency, TF over GST control) | 1.22 fold enrichment (6-mer frequency, TF over GST control) | 1.27 fold enrichment (6-mer frequency, TF over GST control) | 1.26 fold enrichment (6-mer frequency, TF over GST control) | 1.3 fold enrichment (6-mer frequency, TF over GST control)
